Assay outcomes deposited in PubChem BioAssay by National Center for Advancing Translational Sciences (NCATS).
Luc counter: blocks Kinase-Glo luciferase, a counter-screen artifact. Q27757. Kinase-Glo luciferase, ATP luminescence, 8 min. Potency, µM (highest dose often 38.3 µM), actives largely listed as inhibitors. 200,000 tested, 0.28% active. AID 1379; also: nearly all actives have a fitted effect of over 60% in size
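Inhibition of Kinase-Glo luciferase light generation was assessed at 10 uM ATP in pH 7.2 imidazole buffer, with luminescence measured after eight minutes at ambient temperature.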
Rab9 prom act: Rab9 promoter activation; Huh7 Rab9 promoter-luciferase reporter, luminescence, 24 h; Potency, µM (titrated, usually from 9.22 µM), usual class: activators; 320,000 tested, 2.8% active; AID 485297; also: nearly all actives have a fitted effect of over 60% in size
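Stable Rab9-luc Huh7, 1500 cells/well, 2 h settle; cmpd in DMSO, 24 h, 37 °C/5% CO2; luciferase reagent 10 min RT; luminescence.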
FLuc counter: firefly luciferase modulation, counter-screen for miR-21 project; P08659; purified FLuc, Km substrates, luminescence inhibition; Potency, µM (highest dose often 57.5 µM), most hits filed as inhibitors; 360,000 tested, 6.9% active; also: nearly all actives have a fitted effect of over 55% in size
Target sequence (P08659 whole entry, looked up): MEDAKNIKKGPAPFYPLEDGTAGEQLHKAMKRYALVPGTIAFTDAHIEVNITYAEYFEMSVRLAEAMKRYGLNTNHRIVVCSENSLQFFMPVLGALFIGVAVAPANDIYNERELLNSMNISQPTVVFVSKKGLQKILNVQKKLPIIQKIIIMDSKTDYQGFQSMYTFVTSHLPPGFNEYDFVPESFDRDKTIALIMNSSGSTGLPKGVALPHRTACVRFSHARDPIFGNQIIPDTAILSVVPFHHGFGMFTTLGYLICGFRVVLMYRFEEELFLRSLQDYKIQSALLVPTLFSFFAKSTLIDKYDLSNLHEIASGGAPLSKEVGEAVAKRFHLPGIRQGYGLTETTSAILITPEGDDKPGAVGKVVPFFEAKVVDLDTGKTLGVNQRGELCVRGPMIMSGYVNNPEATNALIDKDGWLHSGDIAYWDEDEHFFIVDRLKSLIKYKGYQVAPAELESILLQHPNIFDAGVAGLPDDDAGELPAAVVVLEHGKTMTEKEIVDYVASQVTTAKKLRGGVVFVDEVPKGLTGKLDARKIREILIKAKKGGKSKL
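Purified P. pyralis luciferase (10nM final) with 10uM D-luciferin and 10uM ATP (Km levels) in 50mM Tris acetate pH 7.5, 10mM Mg acetate, 0.01% Tween-20, 0.05% BSA; qHTS 6-point titration, ~60 µM downward; luminescence read.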
SMN2 splice enh: enhancers of SMN2 splice variant expression. 210,000 tested, 2.8% active. AID 1458. HEK293 SMN2-luciferase splicing reporter, luminescence, 30-36 h. Potency, µM (top dose mostly 46.1 µM), most hits filed as activators; also: nearly all actives have a fitted effect of over 55% in size
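qHTS luciferase splicing reporter: luminescence rises when SMN2 exon 7 is included in transfected HEK293 cells. Compound exposure lasted 30-36 h at 37C, with 4.5 mM final sodium butyrate as control, followed by a ONE-Glo read.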
NPC1 prom act: activates the NPC1 promoter | Huh7 NPC1 promoter luciferase reporter, 24 h | Potency, µM (doses to about 9.22 µM), most hits filed as activators | 320,000 tested, 2.4% active; also: nearly all actives have a fitted effect of over 60% in size
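Stable NPC1-promoter luciferase Huh7 line; cpd (DMSO) 24 h, 37 °C, 5% CO2; Amplite luciferase reagent 10 min RT; luminescence readout. qHTS format.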
Hits are given with their value; . = inactive; ? = inconclusive; / = no result shown; [ ] = dose if it differs, or a comment. The list is not random: actives were taken first. Their share in the collection is about 7.3%. Calls follow the shape of the dose curve; as a rule, active = well fitted curve in the direction sought with a large enough effect; inconclusive = small, poorly fitted or top-dose-only effect, or another doubt; inactive = no such curve, though single readings can be large; an effect the other way counts as inactive or inconclusive.

SMILES | Luc counter | Rab9 prom act | FLuc counter | SMN2 splice enh | NPC1 prom act
CCOC(=O)C1CCCN(C(=O)CNC(=O)c2nn(-c3ccc(OC)c(Cl)c3)c(=O)c3ccccc23)C1 (centres undefined) | / | . | 6.7µM | / | .
O=C(OCc1nc2ccccc2c(=O)[nH]1)c1cccs1 | . | . | . | . | .
FC(F)(F)c1cccc(-c2nc3nc(Cl)c(Cl)nc3[nH]2)c1 | .[7.66 µM] | ? | 4.26µM | .[9.22 µM] | ?
Nc1nc2sc3c(c2cc1C(=O)N1CCOCC1)CCCC3 | . | . | 17µM | . | .
CCOc1ccc(NC(=S)c2ccc3ccccc3n2)cc1 | / | ? | ? | / | 3.5µM
Cc1ccn2cc(-c3ccc(S(=O)(=O)N4CCOCC4)cc3)nc2c1 | . | ? | ? | . | ?
COC(=O)c1ccccc1NC(=O)c1cc2ccccc2o1 | / | ? | 13µM | / | ?
COc1ccc(C(=O)NCc2ccc3c(c2)OCO3)c(OC)c1 | / | . | . | / | .
O=C(O)C[C@@H](C(=O)O)c1ccccc1[N+](=O)[O-] | .[7.66 µM] | / | / | .[9.22 µM] | /
O=C(O)C(=O)/C(=C\c1ccc(Cl)cc1)c1ccc2ccccc2n1 | . | . | ? | 13µM | .
Cc1cc(O)c(C(c2cccc(Cl)c2)N2CCN(c3ccccc3)CC2)c(=O)n1Cc1ccco1 (centres undefined) | / | / | . | / | /
COc1ccc(NC(=O)/C=C2\SC(=O)NC2=O)cc1 | . | . | 12µM | . | .
CC(=O)c1ccc(N2CCN(C(=O)CS(=O)(=O)c3cccc4nsnc34)CC2)cc1 | / | / | . | / | /
O=C1CCCc2nc3c(cc21)C(O)Oc1c-3ccc2ccccc12 (centres undefined) | . | 1.1µM | . | . | 3.2µM
Cc1nc2nc(SCc3c(F)cccc3Cl)nn2c(C)c1Cc1ccccc1 | / | / | 5.4µM | / | /
CC(=O)c1ccc(Nc2cc(C)nc3ccccc23)cc1 | / | . | . | / | .
Cc1ccc(C(=O)Nc2nc(-c3cc(Cl)sc3Cl)cs2)cc1 | . | . | 9.53µM | . | .
Cc1ccc(C)c(N2CCN(C(=O)c3csc4ccccc34)CC2)c1 | . | . | . | . | .
CC(=O)c1cc(NC(=O)c2ccc(C)cc2)c(=O)oc1C | ? | . | 17µM | / | .
CCc1ccc(/C=C2/SC(=S)N(CCC(=O)Nc3cccnc3)C2=O)cc1 | / | . | 0.85µM | / | .
O=C(CN1Cc2ccccc2C1=O)Nc1ccc2c(c1)OCCO2 | / | ? | 24µM | / | .
CCOc1ccc(NC(=O)CSC2=Nc3ccccc3C3=NC(CC(=O)NCc4cccs4)C(=O)N23)cc1 (centres undefined) | / | / | . | / | /
Cc1c(Cl)cccc1NC(=O)CCS(=O)(=O)c1ccc2c(c1)CC(=O)N2C | / | / | . | / | /
COc1ccccc1N1CCN(C(=O)c2cnc(N3CCOCC3)c3ccccc23)CC1 | / | / | . | / | /
O=C(Nc1c(C(=O)Nc2ccc(F)cc2)oc2ccccc12)c1cc2ccccc2o1 | / | / | 2.7µM | . | /
SMILES | Luc counter | Rab9 prom act | FLuc counter | SMN2 splice enh | NPC1 prom act
O=C(Nc1ccc(Br)cc1F)c1cc(S(=O)(=O)NC2CCCC2)ccc1F | / | / | . | / | /
O=C(COc1ccccc1Cl)NC(=O)NC1CCCCC1 | / | . | ? | / | .
Cc1ccc(Cn2c(CO)cnc2SCc2cccc(F)c2)cc1 | / | / | . | / | /
COc1ccccc1NC(=O)COC(=O)CNC(=O)c1ccc(OC)c(OC)c1 | . | . | . | 5µM | .
CCOCCc1nn2c(=O)cc(COC(=O)c3ccccc3NC(=O)c3cccs3)nc2s1 | / | / | . | / | /
Cc1ccc(NS(=O)(=O)c2ccc(-c3cnc(C4CC4)o3)cc2)cc1N(C)C | / | / | . | / | /
CC(C)(C)c1ccc(C(=O)Nc2cccc(S(=O)(=O)NC3=NCCC3)c2)cc1 | / | ? | 0.13µM | / | 2.5µM
Cc1ccc(/C=N/Nc2ccc(Cl)nn2)cc1 | / | 3.2µM | ? | / | 1.8µM
Cc1nc(-c2ccccc2)nc2[nH]ccc(=O)c12 | . | ? | 12µM | ? | .
C=CC1=C(C)/C(=C/c2[nH]c(Cc3[nH]c(/C=C4\NC(=O)C(C)=C4C=C)c(C)c3CCC(=O)O)c(CCC(=O)O)c2C)NC1=O | . | / | / | . | /
COc1ccc(-c2noc(-c3ccc(NCCc4ccccc4)c([N+](=O)[O-])c3)n2)cc1 | / | / | . | / | /
Fc1ccc(CNc2nc3ccc(Cl)cc3n3nnnc23)cc1 | / | / | . | . | /
Cc1nc2nc[nH]n2c(=O)c1CCOC(=O)c1ccccc1F | . | . | 11µM | / | .
Cc1ccc(O)c(N=Cc2sc3ccccc3c2Cl)c1 | . | . | 1.51µM | . | .
CC1(C)Cc2c(sc(NC(=O)Nc3ccccc3)c2C(N)=O)CO1 | / | 1.26µM | 12µM | / | 4.47µM
Cn1c(=NC(=O)C2CCCCC2)sc2cc([N+](=O)[O-])ccc21 | / | ? | . | / | .
Cc1ccc(-n2ncc3c(N4CCCCC4)ncnc32)cc1Cl | / | / | 0.135µM | / | /
Cn1cccc1C(=O)NCC1CCCCC1 | / | . | . | / | .
Cc1ccc(NC(=O)c2ccc(Cl)cc2Cl)c(C(=O)c2ccccc2)c1 | / | / | . | . | /
Cc1ccc(C)c(CNC(=O)c2cnc3sc(N4CCCC4)nn3c2=O)c1 | / | / | . | . | /
NC(=O)COC(=O)c1c2c(nc3ccccc13)CCCC2 | . | . | . | . | .
COc1ccc2cc(/C=C/C(=O)c3ccco3)c(Cl)nc2c1 | . | ? | ? | . | ?
CCc1ccc(Cn2nnc(C(=O)Nc3cccc(C)c3)c2N)cc1 | . | . | . | . | .
CCCN(CCC)C(=O)Cn1c(=O)n(-c2cccc(OC)c2)c(=O)c2c3c(sc21)CCCC3 | / | / | . | . | /
FC(F)Oc1ccc(/C=N/c2c(-c3ccc(OC(F)F)cc3)nc3n2CCS3)cc1 | . | . | 9.5µM | ? | .
SMILES | Luc counter | Rab9 prom act | FLuc counter | SMN2 splice enh | NPC1 prom act
COc1ccc(CNc2ccc([N+](=O)[O-])cn2)cc1 | / | 4µM | 11µM | / | 3.2µM
CCNS(=O)(=O)c1ccc(NC(=O)Nc2ccccc2OC)cc1 | . | . | 17µM | / | .
Cc1cc(C)c2nc(C)cc(N/N=C/c3ccc(O)cc3)c2c1 | / | . | 13µM | / | .
N#CC(=C1CCCC1)c1nc(-c2cc3ccccc3oc2=O)cs1 | . | 3.2µM | 2.1µM | ? | ?
Nc1cc(C(=O)OCC(=O)N2CCOCC2)ccc1Cl | / | ? | ? | / | .
CCOC(=O)c1sc(=NC(=O)CCSc2ccccc2)n(C)c1C | . | ? | ? | ? | ?
Cc1ccc(NC(=O)Cn2c(=O)n(-c3ccccc3)c(=O)c3ccc(C(=O)NCc4ccc5c(c4)OCO5)cc32)c(C)c1 | / | / | . | . | /
c1cnc(SCCOc2ccc3c(c2)CCC3)nc1 | . | 1.6µM | 1.7µM | 13µM | 2.8µM
CCOCCCNc1ccc(-c2ccccc2)nn1 | . | 2.24µM | ? | 14.1µM | ?
Cc1cnc(NC(=O)CC2CCCC2)s1 | . | ? | ? | 18µM | ?
Nc1ccc(C(=O)N/N=C/c2cn(Cc3ccccc3)c3ccccc23)cc1 | / | . | 16.9µM | / | .
COc1ccc(CNC(=O)c2ccc(C(C)(C)C)cc2)cc1 | . | 2.8µM | 3µM | / | 3.2µM
CSc1ccc(-c2ccco2)nn1 | . | 3.2µM | ? | / | ?
N/C(=N\OC(=O)c1ccc(Cl)cc1)c1ccccn1 | 6.31µM | 1.41µM | 0.0757µM | 7.08µM | 0.562µM
CCOc1ccc(-c2noc(CCC(=O)NC)n2)cc1OCC | / | . | . | / | .
Cn1ccs/c1=N\C(=O)Nc1ccccc1 | / | 3.16µM | 10.7µM | / | 2.51µM
Cc1ccccc1Nc1nnc(-c2ccc(C)c(S(=O)(=O)NCC3CCCO3)c2)c2ccccc12 (centres undefined) | / | / | . | . | /
